Source: PubChem BioAssay
Active and inactive are the calls of the source.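 The calls were made as follows: active = inhibition at or above 50% relative to wild type and mutant plate controls; inactive = inhibition below 50%.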

Experiment: loss of swimming-algae plug formation – whole organism, Chlamydomonas reinhardtii, WT vs cilia-less mutant, absorbance, 96-well, primary screen (AID 463189);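 also: 0% = wild type cc124 cells in DMSO and 100% = ciliumless bld1 mutant cells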
Details: Chlamydomonas reinhardtii gravitaxis, OD600 absorbance, 2 days; at 10 µM; hits give high values

Question: With `Cc1scc2c1N(C(=O)CN1CCN(C)CC1)c1ccccc1NC2=O` as the molecule, how does the inhibition read?
Answer: The inhibition was -1.6% (inactive).

Question: For `CCC(=O)c1ccc2c(c1)N(CCCN(C)C)c1ccccc1S2`, which inhibition is on record?
Answer: The inhibition was 46.1% (inactive).

Question: For `CC(=O)CCCCn1c(=O)c2c(ncn2C)n(C)c1=O`, which inhibition is on record?
Answer: The inhibition was -0.901% (inactive).

Question: Which inhibition does the source give for `COc1cc2c(CCNC(C)=O)c[nH]c2cc1O` here?
Answer: Its inhibition is -0.037% (inactive).

Question: For `O=c1[nH]c2cc(Cl)c(Cl)cc2[nH]c1=O`, which inhibition is on record?
Answer: Its inhibition is 5.88% (inactive).

Question: For `CC(=O)NNC(=O)N1Cc2ccccc2Oc2ccc(Cl)cc21`, which inhibition is on record?
Answer: Its inhibition is 3.76% (inactive).

Question: With `NS(=O)(=O)c1cccc2c1c([N+](=O)[O-])cc1nc(O)c(O)nc12` as the molecule, how does the inhibition read?
Answer: The inhibition was 0.793% (inactive).

Question: For `S=C(S)N1CCCC1`, which inhibition is on record?
Answer: Its inhibition is 21.2% (inactive).

Question: For `CCCCCCCCCCCCCCCCCCOC[C@H](COP(=O)([O-])OCC[N+](C)(C)C)OC`, which inhibition is on record?
Answer: The inhibition was -2.43% (inactive).

Question: With `CC1=C(C(=O)O)N2C(=O)[C@@H](NC(=O)C(N)C3=CCC=CC3)[C@H]2SC1` (stereo not given in full) as the molecule, how does the inhibition read?
Answer: Its inhibition is 6.7% (inactive).

Question: For `COc1cc(/C=C(\C#N)C(=O)c2ccc(O)c(O)c2)cc(I)c1O`, which inhibition is on record?
Answer: Its inhibition is 7.26% (inactive).

Question: For `NCCNC(=O)c1ncsc1-c1cccc(F)c1`, which inhibition is on record?
Answer: Its inhibition is 0.32% (inactive).

Question: With `CSc1nc(N)c2ncn([C@@H]3O[C@H](COP(=O)(O)OP(=O)(O)OP(=O)(O)O)[C@H](O)C3O)c2n1` (stereo not given in full) as the molecule, how does the inhibition read?
Answer: The inhibition was -3.46% (inactive).

Question: With `O=C1C2C=CC=CC2=NC(=S)N1CCN1CCC(=C(c2ccc(F)cc2)c2ccc(F)cc2)CC1` (stereo not given) as the molecule, how does the inhibition read?
Answer: Its inhibition is -0.94% (inactive).

Question: Which inhibition does the source give for `Cc1ccc(C(=O)O[C@H](C(=O)O)[C@H](OC(=O)c2ccc(C)cc2)C(=O)O)cc1` (tested in a mixture with another compound) here?
Answer: The inhibition was 5.96% (inactive).

Question: With `COC(=O)C1=C(C)NC(C)=C(C(=O)OCCN(C)Cc2ccccc2)C1c1cccc([N+](=O)[O-])c1` (stereo not given) as the molecule, how does the inhibition read?
Answer: The inhibition was -0.607% (inactive).

Question: Which inhibition does the source give for `Nc1ncnc2c1ncn2C1CCCO1` (stereo not given) here?
Answer: Its inhibition is -5.2% (inactive).

Question: For `CC(C)NCC(O)c1ccc(NS(C)(=O)=O)cc1` (stereo not given), which inhibition is on record?
Answer: The inhibition was -0.482% (inactive).

Question: With `CC1(C)NC(=O)N(c2ccc([N+](=O)[O-])c(C(F)(F)F)c2)C1=O` as the molecule, how does the inhibition read?
Answer: Its inhibition is 0.277% (inactive).

Question: For `C1CCc2nnnn2CC1`, which inhibition is on record?
Answer: Its inhibition is 5.68% (inactive).

Question: Which inhibition does the source give for `COC(=O)[C@@H](N)Cc1ccc(O)c(O)c1` here?
Answer: Its inhibition is -3.44% (inactive).

Question: Which inhibition does the source give for `COc1ccc(CCN(C)CCc2ccc(OC)c(OC)c2)cc1OC` here?
Answer: Its inhibition is 11.9% (inactive).

Question: With `N#Cc1cc2nc(O)c(O)nc2cc1[N+](=O)[O-]` as the molecule, how does the inhibition read?
Answer: The inhibition was 1.78% (inactive).

Question: For `COC(=O)[C@H]1[C@H]2C[C@H]3c4[nH]c5ccccc5c4CCN3C[C@H]2CC[C@@H]1O`, which inhibition is on record?
Answer: The inhibition was 6.15% (inactive).

Question: With `CC(=O)N1CCN(c2ccc(OC[C@H]3CO[C@](Cn4ccnc4)(c4ccc(Cl)cc4Cl)O3)cc2)CC1` as the molecule, how does the inhibition read?
Answer: The inhibition was 74.8% (active).

Question: For `NC(N)=NCc1cccc(I)c1`, which inhibition is on record?
Answer: Its inhibition is 4.17% (inactive).

Question: For `CC(C)CN(C)c1nc(N)c(C(=O)N=C(N)N)nc1Cl`, which inhibition is on record?
Answer: Its inhibition is -3.31% (inactive).

Question: With `CC1CCN(CC[C@H]2CCCN2S(=O)(=O)c2cccc(O)c2)CC1` as the molecule, how does the inhibition read?
Answer: Its inhibition is -12.1% (inactive).

Question: Which inhibition does the source give for `CNCC[C@H](Oc1ccc(C(F)(F)F)cc1)c1ccccc1` here?
Answer: Its inhibition is -14.3% (inactive).

Question: With `COc1ccc2c(c1)c(CC(=O)O)c(C)n2C(=O)c1ccccc1` as the molecule, how does the inhibition read?
Answer: Its inhibition is 2.3% (inactive).

Question: For `Cn1cc(C(F)(F)F)nc1-c1ccc(OCC(O)CNCCOc2ccc(O)c(C(N)=O)c2)cc1` (stereo not given), which inhibition is on record?
Answer: The inhibition was -6.96% (inactive).

Question: For `CCSC(N)=Nc1ccc(C(F)(F)F)cc1`, which inhibition is on record?
Answer: The inhibition was 3.43% (inactive).

Question: With `CC[C@@H](C)[C@H]1O[C@]2(CC[C@@H]1C)C[C@@H]1C[C@@H](C/C=C(\C)[C@@H](O[C@H]3C[C@H](OC)[C@@H](O[C@H]4C[C@H](OC)[C@@H](O)[C@H](C)O4)[C@H](C)O3)[C@@H](C)/C=C/C=C3\CO[C@@H]4[C@H](O)C(C)=C[C@@H](C(=O)O1)[C@]34O)O2` as the molecule, how does the inhibition read?
Answer: The inhibition was 22.3% (inactive).

Question: With `CNC1(C)C2CCC(C2)C1(C)C` (stereo not given) as the molecule, how does the inhibition read?
Answer: Its inhibition is 2.45% (inactive).

Question: For `C=CCN1CCc2cc(O)c(O)cc2C(c2ccccc2)C1` (stereo not given), which inhibition is on record?
Answer: Its inhibition is 8.31% (inactive).

Question: Which inhibition does the source give for `NS(=O)(=O)c1cc2c(cc1Cl)NC(C1CC3C=CC1C3)NS2(=O)=O` (stereo not given) here?
Answer: The inhibition was -0.288% (inactive).

Question: For `NC(=NCCC[C@H](N)C(=O)O)NO`, which inhibition is on record?
Answer: The inhibition was -1.45% (inactive).

Question: For `NC(=O)NO`, which inhibition is on record?
Answer: The inhibition was -5.8% (inactive).

Question: With `COc1cc(Cc2cnc(N)nc2N)cc(OC)c1OC` as the molecule, how does the inhibition read?
Answer: Its inhibition is 0.332% (inactive).

Question: Which inhibition does the source give for `COc1ccccc1N1CCN(CCCNc2cc(=O)n(C)c(=O)n2C)CC1` here?
Answer: The inhibition was 9.94% (inactive).
